High-throughput results: PubChem, National Center for Advancing Translational Sciences (NCATS)
Hits are enriched below; roughly 2.3% of the tested compounds scored in any of these assays.
Giardia kill – Small Molecules that selectively kill Giardia lamblia: qHTS. Giardia lamblia trophozoite viability. activity change, % at 7.66 µM, hits read low. 340,000 tested, 0.15% active. AID 540267, 2011; in the data active means activity change below about -80%; inconclusive means between about -30% and that limit;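 further: parasites exposed to compound for two days anaerobically before the ATP read; on the % scale 0 is the no-effect control and ±100 the full control effect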
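Trophozoite viability was measured as ATP-dependent luminescence, read 15-30 min after reagent addition. Before that, parasites at 100 cells/well were exposed to compounds for 48 h, anaerobically, at 37 deg C.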
A549 viability – Nrf2 qHTS screen for inhibitors: counterscreen for cytotoxicity. A549 ARE-Fluc cells, CellTiter-Fluor viability, 18-24 h. Potency, µM (titrated, usually from 46 µM), for inactives: top-dose activity change, negative = cytotoxicity, actives largely listed as inhibitors. 390,000 tested, 0.16% active. AID 504648, 2011; further: potency means the concentration at half of the fitted maximal effect; on the % scale 0 is the no-effect control and ±100 the full control effect
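Cytotoxicity counterscreen: CellTiter-Fluor fluorescence was measured in A549 ARE_Fluc cells after 18-24 h of compound exposure in a concentration series. The subsequent BugLite luminescent read reports ARE-luciferase activity.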
Nrf2 activator – qHTS of Nrf2 Activators; AID 624171, 2012; 410,000 tested, 0.31% active; Potency, µM (titrated, usually from 46.1 µM), for the others: at the top dose activation, usual class: activators; AREc32 ARE-luciferase reporter (MCF7-derived line), luminescence, 24 h; further: potency means the concentration at half of the fitted maximal effect; % of control where 0% means no effect; nearly all actives have a fitted effect of over 65% in size
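ARE activation measured as luciferase luminescence (Steady-Glo, 30 min RT) in AREc32_Fluc cells after 24 hr compound exposure at 37 deg C, 5% CO2; cells seeded overnight at 1000/well in OPTI-MEM, 5% FBS.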
Nrf2 block – Nrf2 qHTS screen for inhibitors; A549 ARE-Fluc reporter, luciferase luminescence, 18-24 h; Potency, µM (doses to about 46 µM), for the others: top-dose activity change, negative = inhibition, usual class: inhibitors; 360,000 tested, 2.1% active; further: potency means the concentration at half of the fitted maximal effect; on the % scale 0 is the no-effect control and ±100 the full control effect; nearly all actives have a fitted effect of over 60% in size
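Cells were seeded and rested 2 h, then exposed to compounds for 18-24 h. CellTiter-Fluor was read first as a viability measure. BugLite was added 15 min before the final luminescent read of ARE-luciferase activity in A549 cells.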
IDH1 R132H inh – qHTS for Inhibitors of mutant isocitrate dehydrogenase 1 (IDH1): qHTS; Potency, µM (series often up to 76.6 µM), without a hit: at the highest dose activity change, negative = inhibition, most hits filed as inhibitors; Isocitrate dehydrogenase [NADP] cytoplasmic (Homo sapiens), O75874; 390,000 tested, 0.093% active; IDH1-R132H enzyme, NADPH consumption, diaphorase/resazurin fluorescence; further: potency means the concentration at half of the fitted maximal effect; on the % scale 0 is the no-effect control and ±100 the full control effect; nearly all actives have a fitted effect of over 65% in size
Target sequence (O75874 whole entry R132H, stated change not applied): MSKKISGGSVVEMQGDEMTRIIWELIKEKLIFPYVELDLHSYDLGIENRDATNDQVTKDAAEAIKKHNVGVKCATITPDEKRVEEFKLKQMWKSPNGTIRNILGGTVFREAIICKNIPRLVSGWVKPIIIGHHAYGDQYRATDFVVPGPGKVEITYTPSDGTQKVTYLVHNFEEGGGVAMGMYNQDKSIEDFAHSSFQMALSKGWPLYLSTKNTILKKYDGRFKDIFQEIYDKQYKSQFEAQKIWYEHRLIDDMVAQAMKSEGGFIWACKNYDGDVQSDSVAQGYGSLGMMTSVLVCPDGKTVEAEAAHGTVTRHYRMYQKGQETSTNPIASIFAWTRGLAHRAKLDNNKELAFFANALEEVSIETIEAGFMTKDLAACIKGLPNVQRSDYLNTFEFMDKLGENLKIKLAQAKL
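IDH1-R132H (0.5 ug/mL dispensed) in pH 7.5 Tris buffer was preincubated 30 min with compound, then given a substrate mix of 0.016 mM NADPH and 2 mM alpha-KG for 80 min at room temperature; remaining NADPH was read by diaphorase/resazurin fluorescence.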
Apoferritin bind – qHTS Assay for Identification of Novel General Anesthetics; Ferritin light chain (Equus caballus), P02791; apoferritin/1-aminoanthracene competitive binding, fluorescence; Potency, µM (top dose mostly 77.5 µM), for the others: at the highest dose activity change, negative = displacement, usual class: inhibitors; 350,000 tested, 0.074% active; further: potency means the concentration at half of the fitted maximal effect; on the % scale 0 is the no-effect control and ±100 the full control effect; nearly all actives have a fitted effect of over 20% in size
Target sequence (P02791 2-175 limits assumed): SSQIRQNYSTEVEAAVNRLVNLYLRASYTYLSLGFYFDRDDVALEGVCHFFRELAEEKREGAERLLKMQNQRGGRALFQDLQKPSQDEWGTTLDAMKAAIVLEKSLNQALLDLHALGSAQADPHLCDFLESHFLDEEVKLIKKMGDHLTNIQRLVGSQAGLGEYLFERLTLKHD
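In PBS, apoferritin at 10 uM is loaded with 1-AMA from a 50% saturated solution. After 10 min of compound exposure at ambient temperature, reduced 535 nm fluorescence indicates probe displacement.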
Active calls of the source: *; ? = inconclusive; . = no result given. Unless noted, the call rests on the fitted dose curve; in most records, active means well fitted curve in the direction sought with a large enough effect; inconclusive means small, poorly fitted or top-dose-only effect, or another doubt; inactive means no such curve, though single readings can be large; an effect the other way counts as inactive or inconclusive.

SMILES | Giardia kill | A549 viability | Nrf2 activator | Nrf2 block | IDH1 R132H inh | Apoferritin bind
CCCCn1c(-c2ccc(Br)cc2F)nc2c1c(=O)[nH]c(=O)n2CC(C)C | -5 | ? | 5% | 21µM* | -17% | -14%
O=C(COc1cccnc1[N+](=O)[O-])Nc1cccc2ccccc12 | ? | -4% | 5.6µM* | -11% | 2% | .
COc1ccc(CCNC(=O)CCNC(=O)c2ccc(Br)cc2)cc1OC | ? | 2% | 0% | -2% | -4% | -7%
Cc1[nH]n(-c2ccccc2)c(=O)c1/C=N\NC(=O)C1COc2ccccc2O1 (configuration not stated) | -12 | -14% | 0% | 16µM* | 5% | 3%
O=C(NNc1ccc([N+](=O)[O-])cc1)Nc1ccccc1 | ? | -14% | 3% | ? | -5% | ?
O=C(CSc1ncnc2c1oc1ccccc12)c1cccs1 | -6 | -3% | 3.5µM* | ? | 6% | -14%
Cn1cccc1/C=N/NC(=O)Cc1cccc2ccccc12 | -2 | -2% | 0% | 18µM* | 15% | -16%
O=C(/C=C/c1ccco1)NC(=S)Nc1ccccc1O | -6 | 3% | 26% | ? | 3% | -11%
Cc1cccc2sc(N(CCN(C)C)C(=O)/C=C/c3cccs3)nc12 | 13 | ? | 11µM* | -18% | 10% | 27%
CN(c1ccccc1)S(=O)(=O)c1cc(C(=O)OCC(=O)c2c(N)n(C)c(=O)n(C)c2=O)ccc1Cl | -14 | 4% | 0% | ? | 7% | .
CC(=O)N1c2ccc(S(=O)(=O)N3CCCC(C(=O)Nc4ccc(F)cc4)C3)cc2CC1C (configuration not stated) | 12 | -10% | 2% | 18µM* | -2% | -21%
COc1ccccc1NC(=O)CCn1cnc2ccccc2c1=O | . | 6% | 1% | . | . | -11%
Cc1ccc(NC(=O)c2ccc(-n3nncc3-c3ccccc3)cc2)cc1 | 2 | -11% | . | ? | . | .
Clc1ccc(C2=Nn3c(nnc3-c3cc(-c4ccccc4)n[nH]3)SC2)cc1 | -4 | -17% | 5% | . | -9% | 2%
CCOC(=O)c1ccc2c(c1)nc(C1CCN(S(=O)(=O)c3cccs3)CC1)n2CC | 1 | ? | 2% | 26µM* | -5% | 0%
CCOc1ccc(S(=O)(=O)c2cc3cccc(OCC)c3oc2=O)cc1 | . | -4% | 4.5µM* | 5% | 18% | -24%
COCCOC(=O)c1c(-c2ccccc2)c(-c2ccccc2)nn(C)c1=O | . | -9% | 3% | 4% | 26% | -5%
Cc1cc(C)cc(NS(=O)(=O)c2ccc3c(c2)OCC(C(=O)N2CCCC2)O3)c1 (configuration not stated) | . | -11% | -1% | -23% | -11% | 3%
Cc1ccc(C(=O)Nc2ccc(F)cc2)cc1S(=O)(=O)N1CCOCC1 | . | -7% | 4% | . | 2% | -5%
Cc1cc(C)cc(OCC(=O)N2N=C(C(F)(F)F)CC2(O)C(C)(C)C)c1 (configuration not stated) | 7 | -14% | 0% | -27% | 1% | -4%
COc1cccc(NC(=O)Nc2nc(-c3ccc(OC)c(OC)c3)cs2)c1 | -12 | 16µM* | -2% | 7.3µM* | -7% | -19%
Cc1ccc(C(=O)N2CCN(Cc3cc(=O)n4nc(-c5ccccc5)sc4n3)CC2)cc1 | . | 5% | 6% | . | -4% | -4%
C=CCOC(=O)C1=C(C)NC(SCC(=O)Nc2ccc(C)c(Cl)c2)=C(C#N)C1c1ccco1 (configuration not stated) | -11 | -23% | 3% | 6.5µM* | 0% | -9%
Cc1cc2oc(=O)cc(CSc3nnc(C)n3N)c2cc1C(C)C | 14 | 23% | 0% | . | -5% | -15%
CN(C(=O)c1cccc(NC(=O)Cc2ccc([N+](=O)[O-])cc2)c1)C1CC1 | 4 | -6% | 3% | 21µM* | -5% | .
SMILES | Giardia kill | A549 viability | Nrf2 activator | Nrf2 block | IDH1 R132H inh | Apoferritin bind
Cc1cccc(NC(=O)c2ccc(NCC3CCCO3)c([N+](=O)[O-])c2)n1 (configuration not stated) | 3 | -11% | 1% | ? | 3% | 28µM*
COC(=O)C1=C(C)NC(=O)/C1=C\c1cc(C)n(-c2ccccc2)c1C | -9 | -16% | 4% | 5% | -8% | -17%
CSc1ccc(CCNC(=O)c2ccc(CS(=O)(=O)c3ccc(Br)cc3)o2)cc1 | . | -2% | 0% | . | 0% | -1%
Cc1n(Cc2ccccc2)c2ccccc2[n+]1Cc1ccccc1 | 4 | -7% | -1% | 16µM* | 6% | -14%
O=C(c1ccc(CS(=O)Cc2cccc(Cl)c2)o1)N1CCN(c2ccc(F)cc2)CC1 (configuration not stated) | . | . | 0% | . | 3% | .
CC1Cc2cc(S(=O)(=O)N3CCN(c4ccccc4F)CC3)ccc2N1C(=O)C1CC1 (configuration not stated) | -7 | -8% | -1% | 15µM* | 0% | -11%
CC(C)(C)OC(=O)NCc1nnc(-c2cc3ccccc3[nH]2)o1 | . | 14% | . | ? | . | .
CC(=O)N1c2ccc(S(=O)(=O)NCCC(=O)NCCc3ccc(Cl)cc3)cc2CC1C (configuration not stated) | -19 | -8% | 0% | 21µM* | 5% | 9%
Cc1ccc(NC(=S)Nc2ccc(C(C)C)cc2)cc1S(=O)(=O)N1CCCCCC1 | -5 | ? | 11% | 12µM* | 1% | -16%
CCC(=O)N1CCc2cc(S(=O)(=O)CCC(=O)N3CCN(c4cccc(C)c4C)CC3)ccc21 | . | 1% | 0% | -6% | 1% | 1%
COc1ccc2c(c1)c(=O)c(S(=O)(=O)c1ccccc1)cn2CC(=O)Nc1ccc(C)c(Cl)c1 | . | -4% | -1% | 2% | -3% | -14%
CC1CCc2c(sc(NC(=O)CSc3ncn[nH]3)c2C#N)C1 (configuration not stated) | 20 | -10% | -3% | 7.3µM* | -5% | -12%
Cc1nc(NC(=O)/C=C/c2ccccc2)n[nH]1 | -12 | -13% | 7.1µM* | -2% | -5% | -3%
O=C(Nc1ccc(NC(=O)c2ccc([N+](=O)[O-])o2)cc1Cl)c1ccco1 | -92* | 0% | ? | -3% | -5% | 4%
Cc1ccc(C(=O)Nc2nc3c(s2)CCCC3)o1 | ? | -10% | 5% | ? | 9% | -14%
Cn1cc(-c2cc3n(n2)CCC(=O)N3CCCC(=O)NCc2ccccc2Cl)c2ccccc21 | . | 11% | 5% | . | -3% | -12%
CCCc1ccc(OC(C)c2nc(-c3ccc(-n4cccc4)cc3)no2)cc1 (configuration not stated) | . | -14% | -1% | 23µM* | . | -8%
CCCS(=O)(=O)NC(=O)C1(C)CCN(C(=O)c2cc(F)ccc2C)C1 (configuration not stated) | . | . | -1% | . | . | .
